This note sets out measurements from PubChem BioAssay AID651658 (Broad Institute, 2012).

In all, about 340,000 compounds went through this assay and about 5,100 (1.5%) were called active.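 Rule for the calls: active = mean Tm shift, scaled 0 neutral to 100 positive control, at about 1.3% or above, every replicate too (limit read from the data); inconclusive = no clear call, values can overlap the other calls; inactive = the rest.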 What follows is part of a selection rich in actives, with near analogues and random picks from the rest.

The target of this assay is Fibroblast growth factor 22 (Homo sapiens) (UniProt Q9HCT0). The experiment in a line: FGF22 ligand-induced thermal stabilization – biophysical, thermal shift, single point, FGF22 synaptogenesis inhibitor project, primary screen (AID 651658). As to conditions: recombinant FGF22 thermal shift, SYPRO orange fluorescence; at 9.99 µM; stronger effect = higher value; percent of sucrose octasulfate shift, DMSO zero.
Chain of Fibroblast growth factor 22 (Homo sapiens) (Q9HCT0 whole entry, looked up): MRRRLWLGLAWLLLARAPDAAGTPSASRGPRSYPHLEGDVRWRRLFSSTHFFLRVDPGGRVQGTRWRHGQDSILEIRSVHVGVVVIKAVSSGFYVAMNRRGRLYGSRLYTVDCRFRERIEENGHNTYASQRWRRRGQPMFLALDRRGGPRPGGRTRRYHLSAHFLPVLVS
For the compound `CCC(=O)N1C[C@@H](C)[C@H](OC)CN(C)C(=O)c2ccc(NC(=O)COC)cc2OC[C@@H]1C`, the activity (Tm shift, normalised) was 0.031% (inactive).
On to `C[C@H]1CN([C@@H](C)CO)C(=O)c2cc(-c3cccnc3)cnc2O[C@@H]1CN(C)C(=O)C1CC1`, for which the activity (Tm shift, normalised) is 0.138% (inactive).
The value for `COCC(=O)Nc1ccc2c(c1)OC[C@H](C)N(C)C[C@@H](C)[C@@H](OC)CN(C)C2=O` was 38% (active); that for `COc1ccc(S(=O)(=O)Nc2ccc3c(c2)CC(=O)N([C@H](C)CO)C[C@H](C)[C@@H](CN(C)C(=O)NC(C)C)O3)cc1` was -0.229% (inactive).
On to `CS(=O)(=O)c1ccc2nc(NC(=O)c3ccc(Cl)nc3)sc2c1`, for which the activity (Tm shift, normalised) is 1.36% (active).
For `COc1ccc([Si](C)(C)[C@@H]2[C@@H](CCO)O[C@]3(C(=O)N(Cc4ccccc4)c4ccc(N5CCC5=O)cc43)[C@H]2C)cc1`, the activity (Tm shift, normalised) was 1.09% (inactive).
The value for `CCS(=O)(=O)Nc1ccc2c(c1)C(=O)N(C)[C@H]1CC[C@@H](CC(=O)Nc3ccccc3)O[C@H]1CO2` was 0.176% (inactive).
In the case of `COC(=O)c1cccc(N(CC(=O)NCC2CCCO2)C(=O)CCC(=O)Nc2cc(C)on2)c1` (stereo unspecified), the activity (Tm shift, normalised) was 43% (active).
`COC(=O)[C@@H]1[C@@H](CO)[C@@H]2Cn3c(ccc(-c4ccc(OC)cc4)c3=O)[C@@H]2N1S(C)(=O)=O`: the activity (Tm shift, normalised) is -0.206% (inactive).
Turning to `COc1ccc(C[C@@H]2CCc3cnnn3COC[C@H](c3ccccc3)NC2=O)cc1`, the activity (Tm shift, normalised) is 0.006% (inactive).
The result for `C[C@@H]1CN([C@@H](C)CO)C(=O)CCCn2cc(nn2)CO[C@@H]1CN(C)S(=O)(=O)c1ccccc1C#N` reads -0.156% (inactive); that for `O=[N+]([O-])c1ccc(C=NN=Cc2ccc([N+](=O)[O-])cc2)cc1`, 0% (inactive).
Turning to `O=C(Cc1ccncc1)NCC[C@H]1CC[C@H](NC(=O)Nc2cccc(F)c2)[C@H](CO)O1`, the activity (Tm shift, normalised) is -0.333% (inactive).
Turning to `Cc1noc(C)c1NC(=O)Nc1ccc2c(c1)C(=O)N([C@H](C)CO)C[C@@H](C)[C@@H](CN(C)S(=O)(=O)c1ccc(Cl)cc1)OCCCC[C@H](C)O2`, the activity (Tm shift, normalised) was -0.533% (inactive).
In the case of `CCCC(=O)Nc1ccc2c(c1)OC[C@H](C)N(CCC(F)(F)F)C[C@@H](C)[C@H](OC)CN(C)C2=O`, the activity (Tm shift, normalised) is -0.05% (inactive).
The value for `C/C(=N\OC(=O)c1ccccc1)c1c(C)nc2cc(C)ccn12` was 44.6% (active); that for `O=C(N[C@@H]1CC[C@@H](CC(=O)N2CCc3ccccc3C2)O[C@@H]1CO)C1CCOCC1` was -0.035% (inactive); that for `CN1c2ccc(-c3cccc(C#N)c3)cc2[C@@H]2[C@@H](CCN2C(=O)C2CCC2)[C@@H]1CO` was -0.466% (inactive).
As for `CN1CCN(C(=O)C[C@H]2CC[C@H]3[C@@H](COC[C@H](O)CN3C(=O)c3ccc(F)cc3)O2)CC1`, the activity (Tm shift, normalised) is 0.268% (inactive).
Take `CCCC(=O)N1CC2(CCN(C(=O)C3CC3)CC2)c2c(n(C)c3cc(OC)ccc23)[C@H]1CO`: the activity (Tm shift, normalised) was 0.143% (inactive).
`Cc1ccc(NC(=O)Nc2cccnc2)cc1`: the activity (Tm shift, normalised) is 1.35% (active).
